According to PMC7862700, “An all-to-all approach to the identification of sequence-specific readers for epigenetic DNA modifications on cytosine”:

biological target: T1, ELK1 (Homo sapiens, UniProt P19419 1-428); experiment: DAPPL (digital affinity profiling via proximity ligation, sequencing); 10 mM Tris-HCl pH 7.5, 50 mM NaCl, 1 mM DTT, 4% glycerol, room temperature, 30 min; GST-TFs on glutathione beads, 16-mer random dsDNA library, 0.1% formaldehyde crosslink after washing; high values mean tight binding; details: protein: recombinant; tags: N-terminal GST; dsDNA, one strand shown
T1 sequence: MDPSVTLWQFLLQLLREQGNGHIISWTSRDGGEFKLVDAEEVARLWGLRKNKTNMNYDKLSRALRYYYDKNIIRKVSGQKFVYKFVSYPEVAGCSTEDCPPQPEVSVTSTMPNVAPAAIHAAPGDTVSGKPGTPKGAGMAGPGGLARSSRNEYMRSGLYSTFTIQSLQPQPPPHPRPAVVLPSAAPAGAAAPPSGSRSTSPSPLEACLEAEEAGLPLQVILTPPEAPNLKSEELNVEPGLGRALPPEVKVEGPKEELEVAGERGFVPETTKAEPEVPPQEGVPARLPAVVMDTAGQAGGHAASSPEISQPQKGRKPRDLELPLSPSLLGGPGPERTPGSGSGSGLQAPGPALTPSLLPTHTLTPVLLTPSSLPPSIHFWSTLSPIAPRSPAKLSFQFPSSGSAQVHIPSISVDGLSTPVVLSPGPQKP
In short: (§1)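 Yeast served to express human transcription factors as GST fusions, which were then captured on glutathione beads and labelled with DNA barcodes. Pooled with a tag-only sample, they were incubated with 200 nmole of a 16-mer random double-stranded DNA library for 30 min at room temperature in Tris/NaCl/DTT/glycerol buffer, washed, crosslinked with 0.1% formaldehyde, ligated by proximity, amplified by PCR and sequenced. Dividing each hexamer's read frequency for a factor by its frequency for the tag-only sample gives the binding signal.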

Sequence	binding signal
TTTCAA	1.23 fold enrichment (6-mer frequency, TF over GST control)
ACCCGC	1.29 fold enrichment (6-mer frequency, TF over GST control)
GGAACT	1.8 fold enrichment (6-mer frequency, TF over GST control)
AGGAAG	1.32 fold enrichment (6-mer frequency, TF over GST control)
TTATTC	1.41 fold enrichment (6-mer frequency, TF over GST control)
AACCAC	1.19 fold enrichment (6-mer frequency, TF over GST control)
CTAAAC	1.18 fold enrichment (6-mer frequency, TF over GST control)
GTTCAC	1.23 fold enrichment (6-mer frequency, TF over GST control)
GATGCC	1.36 fold enrichment (6-mer frequency, TF over GST control)
CACACG	1.11 fold enrichment (6-mer frequency, TF over GST control)
CCTCAT	1.3 fold enrichment (6-mer frequency, TF over GST control)
TTTGGT	1.29 fold enrichment (6-mer frequency, TF over GST control)
ACCCCG	1.3 fold enrichment (6-mer frequency, TF over GST control)
TTTGGC	1.27 fold enrichment (6-mer frequency, TF over GST control)
CGTATG	1.1 fold enrichment (6-mer frequency, TF over GST control)
AACAAG	1.08 fold enrichment (6-mer frequency, TF over GST control)
ACACCT	1.09 fold enrichment (6-mer frequency, TF over GST control)
CGTACC	1.15 fold enrichment (6-mer frequency, TF over GST control)
CCATCT	1.44 fold enrichment (6-mer frequency, TF over GST control)
GACCTC	1.35 fold enrichment (6-mer frequency, TF over GST control)
CCATAC	1.07 fold enrichment (6-mer frequency, TF over GST control)
CCTCAA	1.32 fold enrichment (6-mer frequency, TF over GST control)
TGATCC	1.32 fold enrichment (6-mer frequency, TF over GST control)
AAAGAT	1.21 fold enrichment (6-mer frequency, TF over GST control)
GCCAAT	1.02 fold enrichment (6-mer frequency, TF over GST control)
CGTCTT	1.43 fold enrichment (6-mer frequency, TF over GST control)
CGCTAC	1.23 fold enrichment (6-mer frequency, TF over GST control)
CAGGAT	1.16 fold enrichment (6-mer frequency, TF over GST control)
ATTGCC	1.27 fold enrichment (6-mer frequency, TF over GST control)
GGCTAG	1.11 fold enrichment (6-mer frequency, TF over GST control)

biological target: T2, GABPA (Homo sapiens, UniProt Q06546 1-454); experiment: as above; details: protein: recombinant; tags: N-terminal GST; dsDNA, one strand shown
T2 sequence: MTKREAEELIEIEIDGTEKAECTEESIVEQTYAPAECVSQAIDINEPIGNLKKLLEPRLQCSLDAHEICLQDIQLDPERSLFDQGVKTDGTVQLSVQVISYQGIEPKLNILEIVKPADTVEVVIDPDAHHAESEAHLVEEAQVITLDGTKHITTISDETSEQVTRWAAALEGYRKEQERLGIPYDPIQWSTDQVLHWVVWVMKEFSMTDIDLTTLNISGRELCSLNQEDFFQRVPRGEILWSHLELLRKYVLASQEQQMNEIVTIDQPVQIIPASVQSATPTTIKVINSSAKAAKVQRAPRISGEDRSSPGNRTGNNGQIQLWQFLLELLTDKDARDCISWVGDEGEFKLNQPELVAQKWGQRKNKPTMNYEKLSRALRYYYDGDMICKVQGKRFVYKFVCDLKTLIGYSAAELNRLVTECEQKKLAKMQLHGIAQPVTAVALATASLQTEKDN
In short: as §1

Sequence	binding signal
CCTCAC	1.26 fold enrichment (6-mer frequency, TF over GST control)
CGTCAC	1.18 fold enrichment (6-mer frequency, TF over GST control)
CATGCT	1.21 fold enrichment (6-mer frequency, TF over GST control)
CTTACT	1.3 fold enrichment (6-mer frequency, TF over GST control)
CGGCAT	1.07 fold enrichment (6-mer frequency, TF over GST control)
TGCATT	1.37 fold enrichment (6-mer frequency, TF over GST control)
TCGCAA	1.19 fold enrichment (6-mer frequency, TF over GST control)
TCGTAC	1.18 fold enrichment (6-mer frequency, TF over GST control)
TTTACG	1.34 fold enrichment (6-mer frequency, TF over GST control)
GAAGCA	1.3 fold enrichment (6-mer frequency, TF over GST control)
TTTCAA	1.31 fold enrichment (6-mer frequency, TF over GST control)
ACCCGC	1.35 fold enrichment (6-mer frequency, TF over GST control)
GGAACT	1.61 fold enrichment (6-mer frequency, TF over GST control)
AGGAAG	1.24 fold enrichment (6-mer frequency, TF over GST control)
TTATTC	1.38 fold enrichment (6-mer frequency, TF over GST control)
AACCAC	1.17 fold enrichment (6-mer frequency, TF over GST control)
CTAAAC	1.23 fold enrichment (6-mer frequency, TF over GST control)
GTTCAC	1.32 fold enrichment (6-mer frequency, TF over GST control)
GATGCC	1.38 fold enrichment (6-mer frequency, TF over GST control)
CACACG	1.23 fold enrichment (6-mer frequency, TF over GST control)
